# Measured values: PubChem BioAssay (NCI)
# The panel holds about 83,000 compounds, 20% with a hit somewhere; the sample as a whole holds those more often.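 48-hour exposure, single concentration, 96-well plates; percent growth endpoint where 0 means no net growth. Active: below 10.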 Unmarked numbers belong to inactive results. The source made the active and inactive calls.
# System: MDA-MB-468 breast
# Experiment: NCI-60 one-dose screen, 48 h (100 = growth as untreated, 0 = no growth, -100 = all killed)
# Conditions: 10 µM unless noted
row,SMILES,growth
1,CCN1CCN(Cc2ccc(C(=O)Nc3nc4ccc(Oc5ccnc(C(=O)NC)c5)cc4s3)cc2C(F)(F)F)CC1,36.1%
2,O=C1c2c(c3c4ccccc4n(CCCCCCBr)c3c3[nH]c4ccccc4c23)C(=O)N1O,-3.78% (active)
3,O=C1C=CN2C(=O)CC=CC2[C@@H]1O (stereo not given in full),110%
4,C=C(CNCCc1ccc(O)cc1)[C@@H]1CC[C@]2(COC3CCCCO3)CC[C@]3(C)[C@H](CC[C@@H]4[C@@]5(C)CCC(N)C(C)(C)[C@@H]5CC[C@]43C)[C@@H]12 (stereo not given in full),-85.6% (active)
5,Fc1cccc(CNc2c3ccccc3nc3ccccc23)c1F,22%
